Rv3671c protease – Rv3671c serine protease inhibitors, primary screen, biochemical, fluorescence polarization, M. tuberculosis H37Rv. P9WHR9. inhibition, % at 5.96 µM. actives 0.048% (n = 320,000); in the data active = inhibition above about 38%;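 note: extracellular domain of Rv3671c used as enzyme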
Target sequence (P9WHR9 whole entry, looked up, the tested form may be a part): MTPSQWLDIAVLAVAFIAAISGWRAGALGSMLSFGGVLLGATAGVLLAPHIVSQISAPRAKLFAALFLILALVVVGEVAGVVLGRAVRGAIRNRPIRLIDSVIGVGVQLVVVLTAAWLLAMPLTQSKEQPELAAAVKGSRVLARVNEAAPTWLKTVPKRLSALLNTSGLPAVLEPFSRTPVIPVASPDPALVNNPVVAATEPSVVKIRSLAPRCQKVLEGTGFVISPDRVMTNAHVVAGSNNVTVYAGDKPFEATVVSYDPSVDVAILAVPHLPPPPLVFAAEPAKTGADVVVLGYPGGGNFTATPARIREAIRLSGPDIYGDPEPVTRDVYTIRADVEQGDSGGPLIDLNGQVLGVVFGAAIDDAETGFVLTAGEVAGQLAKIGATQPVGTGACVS
Mtb UGM inh – M. tuberculosis UGM enzyme inhibitors, primary screen, biochemical, fluorescence polarization, single point; purified UGM, fluorescence polarization probe displacement; inhibition, % at 10 µM; actives 0.06% (n = 320,000); AID 504406, 2011; in the data active = inhibition above about 10%, passing the limit was not always enough
Mtb betalactam – beta-lactam sensitization of Mtb H37Rv, H37Rv. actives 0.27% (n = 330,000). M. tuberculosis H37Rv growth with meropenem, percent inhibition. inhibition, % at 25 µM; call rule not given here;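 note: growth measured after seven days incubation then overnight dye step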
GDH-TPI counter-1 – GDH-TPI coupling enzyme inhibitors, primary screen, artefact control for M. tuberculosis FBA inhibitor project, biochemical, absorbance, full deck; actives 1.2% (n = 360,000); inhibition, % at 4.8 µM; GDH-TPI coupled enzyme counterscreen, NADH absorbance; AID 588335, 2011; in the data active = inhibition above about 30%
FBA Mtb inh – Mtb FBA enzyme inhibitors, primary screen, biochemical, fluorescence, strain H37Rv. Fructose-bisphosphate aldolase (Mycobacterium tuberculosis (strain ATCC 25618 / H37Rv)), …. purified M. tuberculosis FBA, fluorescence read-out. inhibition, % at 1 µM. actives 2.3% (n = 360,000)
Mtb FBA inh conf – M. tuberculosis aldolase blockers, biochemical, fluorescence, strain H37Rv, confirmation; inhibition, % at 1 µM; actives 78% (n = 5,600); purified M. tuberculosis FBA, fluorescence read-out; shares compounds with FBA Mtb inh
GDH-TPI counter-2 – GDH-TPI coupling enzyme inhibitors, artefact control for M. tuberculosis FBA inhibitor project, biochemical, fluorescence, high throughput. shares compounds with FBA Mtb inh. GDH-TPI coupled enzyme counterscreen. inhibition, % at 1 µM. actives 81% (n = 5,600); in the data active = inhibition above about 10%
Hits are given with their value; – = inactive; · = no result shown; + = active, no number. The list is not random: actives were taken first. Their share in the collection is about 3.5%. Cut-off read from the data, not from the text of the source, unless noted: active = inhibition above about 27%; inactive = the rest.

SMILES | Rv3671c protease | Mtb UGM inh | Mtb betalactam | GDH-TPI counter-1 | FBA Mtb inh | Mtb FBA inh conf | GDH-TPI counter-2
COc1ccc(-c2sc3cc4c(cc3c2C#Cc2ccc(N)cc2)OCO4)cc1 | – | – | – | – | 66 | 70 | 66
CN1C(=O)c2ccc(C(=O)NCc3ccc4c(c3)OCO4)cc2C1=O | – | – | – | – | – | · | ·
O=C(CSc1nc2ccccc2c(=O)[nH]1)Nc1ccccc1N1CCOCC1 | – | – | – | – | 33.3 | 96.9 | 77.5
S=c1[nH]c(-c2ccccc2)cn1/N=C/c1ccncc1 | – | – | – | – | 34.8 | 49.1 | 42.0
O=C(NCCN1C(=O)S/C(=C\c2ccc(Cl)cc2)C1=O)c1ccc(F)c(S(=O)(=O)N2CCOCC2)c1 | – | – | – | – | – | · | ·
Cc1cc(OCC(=O)N2CCC(C(=O)O)CC2)c2c3c(c(=O)oc2c1)CCC3 | – | – | – | – | 97.7 | 166.3 | 133.2
CC(=O)Nc1ccc(S(=O)(=O)Nc2cccc(-c3cn4cccnc4n3)c2)cc1 | – | – | – | – | 64 | – | –
CNc1cncc(-c2cc(OC)ccc2OC)n1 | · | · | · | – | – | · | ·
CCOc1ccc(C(=O)NCC(=O)N2CCCC2)cc1 | – | – | – | – | – | · | ·
COc1ccc(C=C2CCC3C(=O)CCCC3(C)C2=O)cc1 (configuration not stated) | · | · | · | – | – | · | ·
CN(CC(=O)Nc1ccc(Cl)c(C(F)(F)F)c1)C(=O)C1CSC2(C)CCC(=O)N12 (configuration not stated) | – | – | – | – | – | · | ·
COc1ccc2cc(S(=O)(=O)N3CCCC(C)C3)ccc2c1 (configuration not stated) | – | – | – | – | – | · | ·
S=c1[nH]nc(C2CCCCC2)n1/N=C/c1cccc(Br)c1 | – | – | – | – | – | · | ·
Cc1cccn2cc(-c3ccccc3)nc12 | – | – | – | – | – | · | ·
CN(C)CCCNC(=S)NCCNc1nc2cc3c(cc2cc1C#N)OCO3 | – | – | – | – | 70 | 65 | 47
O=C(O)C1=C[C@H](c2cccs2)C[C@H](OCc2ccc(CO)cc2)O1 | – | – | – | – | – | · | ·
COc1ccc2cc(C(=O)C3CCCN(C(=O)c4cc5nc(C)cc(C)n5n4)C3)ccc2c1 (configuration not stated) | – | – | – | – | 75 | 97 | 87
COCCn1c(=O)[nH]c2cc(C(=O)OC)ccc2c1=O | – | – | – | – | – | · | ·
CCOC(=O)N1CCC(NC(=O)CCN2C(=O)C3C4C=CC(C4)C3C2=O)CC1 (configuration not stated) | – | – | – | – | 84 | + | +
CC(=O)Nc1nc2c(c3c1c(=O)oc1ccccc13)CCCCC2 | – | – | – | · | · | · | ·
Cc1cc(N2CCN(C)CC2)nc2ccc(NC(=O)CCC(=O)NCc3ccco3)cc12 | – | – | – | – | 32 | 68 | 69
Cc1nn(-c2ccc(F)cc2)c2sc(C(=O)OC3CCOC3=O)cc12 (configuration not stated) | – | – | – | – | 86 | 74 | 59
CCCN(CCC)CCNC(=O)c1cc2c(-c3ccc(Cl)cc3)nn(C)c2s1 | – | – | – | – | 50 | 163 | 120
CC(=O)Nc1nc2ccc(S(=O)(=O)N3CCCC3)cc2s1 | – | – | – | – | – | · | ·
COc1ccc(NC(=O)C2CCCN2S(=O)(=O)c2cccc3cccnc23)cc1OC (configuration not stated) | – | – | – | – | – | · | ·
Cn1c(=O)c(/C=C/c2ccccc2)nc2ccccc21 | – | – | – | – | – | · | ·
O=C(NC1CCN(C(=O)NCc2ccccc2)CC1)c1cccc(F)c1 | – | – | – | – | – | · | ·
Nc1c(Cl)cc(Cl)cc1C(=O)OCC(=O)N1CCCC1 | – | · | – | – | 94.6 | 137.2 | 106.6

Screening data (PubChem)
